Several values for one entry are separate records, joined by “and”; a condition that tells them apart may be missing. Equal values may be shown once. Results filed as inconclusive are left out. Activity calls are given as the source filed them. Unless noted, the call rests on the fitted dose curve.
Legend:
[1] = qHTS assay for small molecule agonists of retinoid X receptor alpha signaling (AID 588544); conditions: HEK293T RXRa-UAS-bla, beta-lactamase reporter, 18 h; 530 nm emission;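 on activation: 0% = DMSO basal wells and 100% = reference agonist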
[2] = biological target: Retinoic acid receptor RXR-alpha (Homo sapiens) (UniProt P19793); assay: as above; conditions: HEK293T RXRa-UAS-bla, beta-lactamase reporter, 18 h; series mostly up to 76.7 µM
[3] = biological target: Thyroid hormone receptor beta (Homo sapiens) (UniProt P10828); assay: qHTS assay for small molecule agonists of thyroid hormone receptor beta signaling (AID 588545); conditions: TR-UAS-bla GripTite HEK 293, beta-lactamase ratio, agonist mode, 18 h, percent of T3 response, DMSO as zero; series mostly up to 76.7 µM;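 further: 0% = DMSO only and 100% = 10 nM T3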
In short: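 TR-UAS-bla GripTite HEK 293 cells (2500/well, medium with 2% charcoal/dextran FBS) were treated in agonist mode for 18 h at 37 C, titrated. Beta-lactamase was read by CCF4 ratio after 2 h; normalized to 10 nM T3 (100%) and DMSO, Hill-fitted for EC50 and efficacy.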

[4] = qHTS assay for small molecule antagonists of retinoid X receptor alpha signaling (AID 588546; active means well fitted inhibition curve with a large enough effect in the signal ratio, with a control signal flat, not every such curve was filed as active; the % refers to the signal ratio;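 further: cells stimulated with 9-cis-retinoic acid as agonist; on the % scale 0 is the no-effect control and ±100 the full control effect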); conditions: HEK293T RXRa-UAS-bla, beta-lactamase ratio, antagonist mode; measured here: W530 green channel, cytotoxicity proxy
In short: (§1)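 Beta-lactamase reporter inhibition, read as CCF4 fluorescence ratio (ex 405, em 460/530 nm) after 2 h at RT. HEK293T UAS-bla cells, 2500/well, were stimulated with 9-cis-RA at 500 or 100 nM final alongside test compound for 18 h at 37 C.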

[5] = biological target: Retinoic acid receptor RXR-alpha (Homo sapiens) (UniProt P19793); assay: as above; conditions: HEK293T RXRa-UAS-bla, beta-lactamase ratio, antagonist mode
In short: as §1

[6] = biological target: Thyroid hormone receptor beta (Homo sapiens) (UniProt P10828); assay: qHTS assay for small molecule antagonists of thyroid hormone receptor beta signaling (AID 588547; active means well fitted inhibition curve with a large enough effect in the signal ratio, with a control signal flat, not every such curve was filed as active; the % refers to the signal ratio;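 further: cells stimulated with 0.4 nM T3 agonist during compound exposure; on the % scale 0 is the no-effect control and ±100 the full control effect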); conditions: TR-UAS-bla HEK293, beta-lactamase ratio, antagonist mode, 18 h
In short: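 TR-UAS-bla GripTite HEK293 cells in 2% charcoal/dextran FBS medium were preincubated 4 h at 37 C, given compound (0.59 nM to 92 uM) plus 0.4 nM T3 (final) for 18 h, then CCF4 for 2 h at RT; Hill fit gave IC50.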

[7] = biological target: Voltage-gated inwardly rectifying potassium channel KCNH2 (Homo sapiens) (UniProt Q12809); assay: qHTS Assay for Small Molecule Inhibitors of the Human hERG Channel Activity (AID 588834; active means well fitted inhibition curve with a large enough effect;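 further: top concentration of the series differs between compounds; on the % scale 0 is the no-effect control and ±100 the full control effect; lower thallium flux fluorescence means stronger hERG block; nearly all actives have a fitted effect of over 50% in size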); conditions: U2OS BacMam hERG, FluxOR thallium flux fluorescence; series mostly up to 92.2 µM
In short: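 hERG-BacMam U2OS, 2000 cells/well; 0.7X FluxOR loading 1 hr RT dark; cpd ~10 min 37 °C; stim buffer; FDSS fluorescence 2 min @ 1 s; AC50 Hill fit.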

[8] = qHTS assay for small molecule activators of the p53 signaling pathway (AID 651743; active means well fitted activation curve with a large enough effect in the signal ratio, not every such curve was filed as active; the % refers to the signal ratio; further: % of control where 0% means no effect); conditions: HCT-116 p53RE-bla, beta-lactamase FRET ratio, 16 h; stronger effect = higher value
In short: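 p53RE-bla HCT-116 cells with a stably integrated beta-lactamase reporter under p53 response elements were plated, rested 5 hours at 37 C/5% CO2, then exposed to compounds in DMSO for 16 hours at 37 C. LiveBLAzer B/G FRET substrate was read after 2 hours at room temperature.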

[9] = qHTS assay for small molecule agonists of the antioxidant response element (ARE) signaling pathway (AID 651741; active means well fitted activation curve with a large enough effect in the signal ratio; the % refers to the signal ratio; further: potency means the concentration at half of the fitted maximal effect; on activation: % of control where 0% means no effect); conditions: HepG2 ARE-bla reporter, beta-lactamase FRET ratio, 16 h; series mostly up to 96 µM
In short: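 ARE-bla HepG2 cells (beta-lactamase reporter under ARE control) were plated at 2,000 cells/well, preincubated 5 h at 37 C/5% CO2, then treated with DMSO-dissolved compounds for 16 h at 37 C; LiveBLAzer B/G FRET substrate added, fluorescence read after 2 h at room temperature.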

[10] = qHTS assay for small molecule activators of the nuclear factor-kappa B (NF-kB) signaling pathway (AID 651749; active means well fitted activation curve with a large enough effect in the signal ratio; the % refers to the signal ratio; further: % of control where 0% means no effect); conditions: NF-kB-bla ME-180 cells, beta-lactamase FRET ratio, 16 h; stronger effect = higher value
In short: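 ME-180 cells stably carrying a beta-lactamase reporter under an NF-kB response element were exposed to compound or DMSO vehicle for 16 hr at 37C, 5% CO2. Pathway activation was read by FRET, since reporter expression disrupts FRET.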

Chain of Thyroid hormone receptor beta (Homo sapiens) (P10828 whole entry, looked up): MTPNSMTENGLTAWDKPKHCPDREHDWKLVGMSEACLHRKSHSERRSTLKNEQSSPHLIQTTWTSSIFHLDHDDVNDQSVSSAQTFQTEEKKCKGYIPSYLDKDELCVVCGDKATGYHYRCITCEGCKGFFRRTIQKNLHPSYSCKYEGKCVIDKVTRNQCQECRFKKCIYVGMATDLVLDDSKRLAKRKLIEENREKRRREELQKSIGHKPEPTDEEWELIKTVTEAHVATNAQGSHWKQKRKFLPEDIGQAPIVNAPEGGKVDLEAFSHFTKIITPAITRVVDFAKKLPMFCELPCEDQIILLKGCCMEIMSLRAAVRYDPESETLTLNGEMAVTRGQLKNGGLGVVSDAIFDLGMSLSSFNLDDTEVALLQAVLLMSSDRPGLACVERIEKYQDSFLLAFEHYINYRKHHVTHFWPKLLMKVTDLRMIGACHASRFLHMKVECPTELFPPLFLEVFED
Chain of Retinoic acid receptor RXR-alpha (Homo sapiens) (P19793 whole entry, looked up): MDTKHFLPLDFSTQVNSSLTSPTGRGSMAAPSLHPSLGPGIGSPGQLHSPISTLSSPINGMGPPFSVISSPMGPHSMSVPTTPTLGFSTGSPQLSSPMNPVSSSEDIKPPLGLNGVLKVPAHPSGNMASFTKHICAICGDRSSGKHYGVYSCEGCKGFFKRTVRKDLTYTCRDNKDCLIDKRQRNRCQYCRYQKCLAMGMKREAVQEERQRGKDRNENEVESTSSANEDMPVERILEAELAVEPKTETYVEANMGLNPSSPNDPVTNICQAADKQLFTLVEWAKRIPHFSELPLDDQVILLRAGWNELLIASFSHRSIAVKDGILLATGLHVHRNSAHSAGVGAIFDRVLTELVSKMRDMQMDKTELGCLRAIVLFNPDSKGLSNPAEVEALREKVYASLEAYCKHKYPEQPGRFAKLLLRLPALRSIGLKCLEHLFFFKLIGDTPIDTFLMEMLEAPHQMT
Chain of Voltage-gated inwardly rectifying potassium channel KCNH2 (Homo sapiens) (Q12809 whole entry, looked up): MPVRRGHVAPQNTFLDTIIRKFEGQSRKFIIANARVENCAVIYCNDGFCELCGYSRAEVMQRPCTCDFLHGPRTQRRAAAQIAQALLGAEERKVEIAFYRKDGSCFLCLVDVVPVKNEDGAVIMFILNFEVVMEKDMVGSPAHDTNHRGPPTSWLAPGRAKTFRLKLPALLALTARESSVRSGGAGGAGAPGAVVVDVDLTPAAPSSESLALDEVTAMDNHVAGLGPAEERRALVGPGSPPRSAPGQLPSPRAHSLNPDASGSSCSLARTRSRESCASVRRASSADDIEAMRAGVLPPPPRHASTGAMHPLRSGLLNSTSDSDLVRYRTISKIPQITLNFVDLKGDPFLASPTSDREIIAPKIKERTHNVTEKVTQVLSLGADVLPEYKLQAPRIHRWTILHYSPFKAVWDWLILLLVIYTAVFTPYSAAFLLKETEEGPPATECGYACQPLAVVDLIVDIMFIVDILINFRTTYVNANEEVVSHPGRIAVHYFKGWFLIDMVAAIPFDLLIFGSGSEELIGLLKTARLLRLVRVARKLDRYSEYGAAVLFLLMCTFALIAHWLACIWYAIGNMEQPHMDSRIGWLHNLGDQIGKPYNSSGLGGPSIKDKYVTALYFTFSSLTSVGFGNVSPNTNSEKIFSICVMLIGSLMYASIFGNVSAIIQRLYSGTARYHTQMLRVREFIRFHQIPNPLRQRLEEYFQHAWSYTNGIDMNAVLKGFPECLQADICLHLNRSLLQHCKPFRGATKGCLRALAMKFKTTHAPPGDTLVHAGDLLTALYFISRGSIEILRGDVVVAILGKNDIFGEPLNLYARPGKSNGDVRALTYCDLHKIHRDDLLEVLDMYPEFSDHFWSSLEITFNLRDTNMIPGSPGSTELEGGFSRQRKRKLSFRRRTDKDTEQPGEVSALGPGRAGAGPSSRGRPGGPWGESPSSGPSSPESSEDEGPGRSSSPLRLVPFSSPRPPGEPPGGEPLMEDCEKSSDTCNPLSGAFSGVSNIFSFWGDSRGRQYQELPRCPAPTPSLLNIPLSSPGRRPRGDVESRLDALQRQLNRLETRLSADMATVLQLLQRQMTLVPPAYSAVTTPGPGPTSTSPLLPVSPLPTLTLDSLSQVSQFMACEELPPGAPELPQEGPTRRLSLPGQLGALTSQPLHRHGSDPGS

Structure (SMILES) | max response [1] | outcome [2] | outcome [3] | max response [4] [%] | max response [5] | activity change % (negative = inhibition) [6] | Potency [7] | activation [8] | Potency [9] | activation [10]
Cc1c(N)cccc1[N+](=O)[O-] | -2.78% | inactive | inactive | -6.48 | -2.95% (inactive) | -5.59% (inactive) | inactive | -0.892% (inactive) | – | –
CC(C)(O)CCC(C)(C)O | -8.68% | inactive | inactive | -5.49 | 1.42% (inactive) | 4.09% (inactive) | inactive | -3.36% (inactive) | – | –
Cc1ccc2oc(=O)ccc2c1 | 0.296% and 3.97% | inactive | inactive | -0.906 | -15.9% (inactive) | -13% (inactive) and 13.3% (inactive) | inactive | – | 8.63 µM (active) | -0.483% (inactive) and -1.78% (inactive)
Fc1ccccc1 | -11.1% | inactive | inactive | -11.6 | -5.23% (inactive) | -5.64% (inactive) | inactive | – | inactive | 0.343% (inactive)
C=Cc1ccccc1C=C | -7.36% | inactive | inactive | -3.83 | -4.16% (inactive) | -4.38% (inactive) | inactive | -1.45% (inactive) | – | –
ClC/C=C/CCl | -8.83% | inactive | inactive | -5.15 | 0.33% (inactive) | 19.3% (inactive) | inactive | -2.54% (inactive) | – | –
C[C@@H]1O[C@@H](O[C@@H]2[C@@H](O)[C@H](OCCc3ccc(O)c(O)c3)O[C@H](CO[C@@H]3O[C@H](CO)[C@@H](O)[C@H](O)[C@H]3O)[C@H]2OC(=O)/C=C/c2ccc(O)c(O)c2)[C@H](O)[C@H](O)[C@H]1O | 0.999% | inactive | inactive | -0.609 | -6.94% (inactive) | 4.68% (inactive) | inactive | -0.671% (inactive) | inactive | -0.414% (inactive)
O=C1CCCCC1 | -9.55% | inactive | inactive | -8.36 | -0.633% (inactive) | -11.2% (inactive) | inactive | – | inactive | -1.28% (inactive)
C=CCn1c(=O)n(CC=C)c(=O)n(CC=C)c1=O | -13.5% | inactive | inactive | -12.4 | 6.59% (inactive) | -0.231% (inactive) | inactive | 0.0041% (inactive) | – | –
CCCCCCCN | -16.2% | inactive | inactive | 3.38 | -5.49% (inactive) | 3.05% (inactive) | inactive | -0.0412% (inactive) | – | –
Cc1ccccc1C=O | -10.4% | inactive | inactive | 9.24 | 9.95% (inactive) | 20.8% (inactive) | inactive | 3.12% (inactive) | – | –
CC(=O)OC(C)C | 0.6% | inactive | inactive | 7.8 | 7.02% (inactive) | 7.16% (inactive) | inactive | -0.528% (inactive) | – | –
O=Cc1ccccc1Cl | -11.2% | inactive | inactive | 3.56 | 26.5% (inactive) | 5% (inactive) | inactive | – | inactive | -1.13% (inactive)
NC(=O)c1cccc([N+](=O)[O-])c1 | 2.13% | inactive | inactive | -10.9 | -6.67% (inactive) | 12.3% (inactive) | inactive | 8.78% (inactive) | – | –
NC=O | 4.7% | inactive | inactive | -9.34 | -7.48% (inactive) | 21.1% (inactive) | inactive | – | inactive | -0.435% (inactive)
CC(=O)c1nccs1 | 4.76% | inactive | inactive | -5.53 | -9.7% (inactive) | 1.64% (inactive) | inactive | -4.02% (inactive) | – | –
O=P(O)(OCc1ccccc1)OCc1ccccc1 | 6.08% | inactive | inactive | -0.49 | -5.97% (inactive) | 0.248% (inactive) | inactive | -2.58% (inactive) | – | –
CC(=O)OCCC(C)C | -5.59% | inactive | inactive | -8.93 | 2.22% (inactive) | 8.77% (inactive) | inactive | -1.24% (inactive) | – | –
COc1ccc(N)c(C)c1 | -12.9% | inactive | inactive | -2.69 | 8.01% (inactive) | -12.3% (inactive) | inactive | – | inactive | -0.857% (inactive)
Cc1ccc(S(=O)(=O)NC2CCCCC2)cc1 | -12.2% | inactive | inactive | -7.45 | 11.2% (inactive) | -0.348% (inactive) | inactive | -2.24% (inactive) | – | -0.807% (inactive)
CCCC(Cl)CCCC(Cl)CCC(Cl)CCC(Cl)CCC(Cl)CCCC(Cl)CCC (stereo not drawn) | -10.5% | inactive | inactive | -0.455 | -10.6% (inactive) | -14.9% (inactive) | inactive | 0.55% (inactive) | – | 0.0275% (inactive)

From PubChem BioAssay (NCATS)
